Screen size: about 200,000 compounds; about 810 (0.41%) were called active. The sample holds actives, similar compounds and a random draw of the others, so the mix is not that of the screen. Unmarked numbers belong to inactive results. No stated cut-off is given here; in the data, active means activation above about 19%; inactive means the rest.
molecular target: Peroxisome proliferator-activated receptor gamma (Homo sapiens) (UniProt P37231); assay: PPARgamma agonists recruiting SRC-1 coactivator, primary screen, biochemical (AID 631); conditions: PPARgamma-SRC-1 coactivator recruitment biochemical assay; at 8 µM; stronger effect = higher value;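 further: 0% = DMSO and 100% = reference agonist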
Sequence (P37231 whole entry, looked up): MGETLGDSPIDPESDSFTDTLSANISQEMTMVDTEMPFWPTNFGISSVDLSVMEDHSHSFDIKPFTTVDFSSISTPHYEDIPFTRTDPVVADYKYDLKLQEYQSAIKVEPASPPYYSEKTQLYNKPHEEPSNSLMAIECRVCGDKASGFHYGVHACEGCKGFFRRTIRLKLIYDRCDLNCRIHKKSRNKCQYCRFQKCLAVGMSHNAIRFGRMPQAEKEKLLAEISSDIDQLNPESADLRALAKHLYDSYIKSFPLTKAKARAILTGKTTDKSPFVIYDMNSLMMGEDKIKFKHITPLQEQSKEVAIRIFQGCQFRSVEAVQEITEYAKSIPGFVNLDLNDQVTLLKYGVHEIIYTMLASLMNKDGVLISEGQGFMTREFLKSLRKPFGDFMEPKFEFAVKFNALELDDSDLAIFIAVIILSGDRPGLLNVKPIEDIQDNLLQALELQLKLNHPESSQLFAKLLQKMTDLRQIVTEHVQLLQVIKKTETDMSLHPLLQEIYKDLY

SMILES	activation
CCn1c(=O)cc(SCC(=O)NCCC2=CCCCC2)c2ccccc21	13.8%
O=C(Cc1ccccc1Cl)N1CCN(c2ccccn2)CC1	-1%
O=C(O)C1C2CC2CN1C(=O)c1ccc(Cl)cc1Cl (configuration not stated)	4.2%
CCOC(=O)Cc1cc(=O)[nH]c(=O)[nH]1	1.2%
CCn1c(CNC(=O)c2ccco2)nnc1SCC(=O)Nc1cccc(F)c1	1.6%
Cc1ccc2c(c1)C1CN(C)CCC1N2C(=O)c1ccccc1NS(=O)(=O)c1ccc(F)cc1C (configuration not stated)	1.7%
Cc1ccc(OCC(=O)Nc2ccc(-c3nc4ncccc4o3)cc2)cc1	19.5% (active)
CC(C)N(C(=O)Cn1cc(SCC(=O)N2CCCC2)c2ccccc21)C(C)C	5.8%
COc1cccc(CNC(=O)CCC2CCCN(C(=O)c3ccoc3C)C2)c1 (configuration not stated)	11.7%
O=C(Nc1nnc(Cc2ccc(Cl)cc2)s1)c1cccnc1	0%
CC(C)NC(=O)NC(=O)CSc1nnc(-c2ccccc2F)n1N	1.8%
O=C(CSCc1ccc(Cl)cc1)N1CCCCC1	2%
Nc1nc(SCC(=O)NCCN2CCOCC2)nc2sc3c(c12)CCC3	6%
O=c1c2ccccc2c(-c2ccccc2)nn1Cc1ccccc1	1%
Cc1n[nH]c(=S)n1/N=C/c1ccc(Br)o1	7.5%
O=C(O)Cc1sc(-c2ccc(C(=O)O)cc2)nc1-c1ccccc1	12.4%
COc1ccc(C(=O)OCC(=O)NCC2CCCO2)cc1[N+](=O)[O-] (configuration not stated)	15%
COc1cccc(NC(=S)NCc2ccco2)c1	-2.7%
Cc1nc(SCc2ccc(F)cc2)c([N+](=O)[O-])[nH]1	5.8%
Cc1cccc(C)c1NC(=O)C1(C)c2cccc[n+]2CC(=O)N1Cc1cccs1 (configuration not stated)	-2.9%
Cc1nc(-c2ccccc2)sc1C(=O)/C=C/c1ccccc1	-1.9%
CC1CN(CCCOc2ccccc2-c2ccccc2)CC(C)O1 (configuration not stated)	6.7%
CC(=O)Nc1ccc(OCC(=O)NCc2ccc(C)cc2)cc1	-5.7%
COc1ccc(OC)c(-c2csc(NC(=O)C3=NNC(=O)CC3)n2)c1	-3.7%
OCC1(CCc2ccccc2)CCN(Cc2ccc3nsnc3c2)CC1	35.7% (active)
CCOc1ccc(N(CC(=O)NCCc2ccc(OC)cc2)S(C)(=O)=O)cc1	0.5%

SMILES	activation
COc1cc(C2C(C(=O)c3ccc(C)o3)=C(O)C(=O)N2Cc2cccnc2)ccc1O (configuration not stated)	-0.3%
COc1ccccc1C1/C(=C(/O)c2ccc(OC(C)C)cc2)C(=O)C(=O)N1c1cc(C)on1 (configuration not stated)	16.5%
CC(=O)Oc1ccc2c(C)c(CC(C)O)c(=O)oc2c1 (configuration not stated)	-0.8%
CCOC(=O)N1CCC(NC(=O)COc2cc(=O)n(C)c3ccccc23)CC1	-0.7%
COc1ccc(/C=C/C2=CC(C)(C)NC(=S)N2)c(OC)c1	-5.6%
COc1ccc(C2/C(=C(/O)c3ccccc3)C(=O)C(=O)N2c2ncccn2)cc1OC (configuration not stated)	8.9%
CCOC(=O)C1CCN(C(=O)Cn2cc(C#N)c3ccccc32)CC1	-2.2%
COc1ccc(Nc2nc(=O)[nH]nc2C)cc1	5.2%
CCn1c(SCC(=O)Nc2cccc(F)c2)nnc1-c1cc2cc(Br)ccc2o1	24.4% (active)
COCCN(C(=O)c1ccccc1F)c1c(N)n(Cc2ccccc2)c(=O)[nH]c1=O	-2.5%
Cc1cccc(NC(=O)c2cc([N+](=O)[O-])ccc2N2CCN(C)CC2)c1	10.3%
COC(=O)c1cc(OC)ccc1-c1ccc(OC)cc1	9.8%
CCN1CC(CN(C)Cc2nc(-c3ccc(Cl)cc3)no2)CC1=O (configuration not stated)	-3.9%
COc1ccc(NS(=O)(=O)c2cc(NC(=O)CC(=O)c3ccc([N+](=O)[O-])cc3)ccc2C)cc1	2.2%
COc1ccc2c(Cl)c(-c3nnco3)sc2c1	24.2% (active)
CC1(C)CN(c2ccc(-c3ccnc4ncnn34)cc2)C1=O	-2.6%
CCOc1cccc(C(=O)Nc2nnc(-c3cccs3)s2)c1	41.8% (active)
Cc1cc(C)c2cc(CN(Cc3cccs3)Cc3nnnn3CC3CCCO3)c(=O)[nH]c2c1 (configuration not stated)	23.5% (active)
COc1cc(OC)c(C2=NOC(C(=O)Nc3c(C)n(C)n(-c4ccccc4)c3=O)C2)cc1Cl (configuration not stated)	3.3%
CC(C)(C)CC(=O)Nc1nnc(SCC(=O)NCc2cccs2)s1	10.6%
CC(=O)c1ccc(-n2nnnc2SCC(=O)N2CCN(C(=O)c3ccco3)CC2)cc1	0.3%
Cc1ccc(Nc2ccccc2N)cc1	7.5%
COc1ccc(OC)c(C(=O)CSc2nnc(-c3cccs3)o2)c1	11.4%
O=C(Cc1ccccc1)NNS(=O)(=O)c1ccc([N+](=O)[O-])cc1	0.6%
COc1ccc(Cl)cc1C(=O)NCc1cn(C)nc1C	0.6%
Cc1nnc(SCCCCSc2nnc(C)c(=O)[nH]2)[nH]c1=O	4.2%

Reference: PubChem BioAssay AID631 (The Scripps Research Institute Molecular Screening Center, 2007)
